Experiment [1] can be described thus: ATG_DR4_LXR_CIS: Attagene CIS-FACTORIAL HepG2 Assay for human Liver X Receptor (LXR), DR4 submotif (AID 2282929). As to conditions: HepG2 Attagene DR4 cis-reporter, mRNA transcription; AC50: actives raise or lower the signal unless noted; outcome: actives raise or lower the signal unless noted. The essentials:
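After transient transfection with multiplexed cis-promoter reporter units, HepG2 cells received test chemicals for 24 h. Reporter mRNA induction, detected by fluorescence after RT-PCR and capillary electrophoresis, was scored relative to DMSO.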

The target in experiment [2] is Aryl hydrocarbon receptor (Homo sapiens) (UniProt P35869). As to the kind of experiment: ATG_Ahr_CIS: Attagene CIS-FACTORIAL HepG2 Assay for human Aryl Hydrocarbon Receptor (Ahr) (AID 2282930). As to conditions: HepG2 AhR cis-factorial reporter transcription; actives raise or lower the signal. The essentials:
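Reporter mRNA levels, quantified by RT-PCR and fluorescent capillary electrophoresis, reflect endogenous AhR transcriptional activity in HepG2 cells carrying transfected cis-promoter reporter constructs. Readout at 24 h post-dose; gain or loss fitted against DMSO baseline.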

The nature of experiment [3]: ATG_AP_1_CIS: Attagene CIS-FACTORIAL HepG2 Assay for human Activator Protein 1 (AP-1) (AID 2282931). To be noted: HepG2 Attagene cis-factorial AP-1 reporter mRNA; actives raise or lower the signal. The essentials: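 After 24 h incubation with test chemical, RNA from transfected HepG2 cells was reverse-transcribed, amplified, fluorescently labelled and digested before capillary electrophoresis. Reporters were driven by cis-regulatory promoters; activity fitted bidirectionally versus DMSO.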

The nature of experiment [4]: ATG_AP_2_CIS: Attagene CIS-FACTORIAL HepG2 Assay for human Activator Protein 2 (AP-2) (AID 2282932). To be noted: HepG2 AP-2 cis-reporter, Attagene transcription factor profiling; AC50: actives raise or lower the signal unless noted; outcome: actives raise or lower the signal unless noted. The essentials:
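Transiently transfected HepG2 cells are exposed to chemical for 24 h. Reporter transcripts are then measured as fluorescence following RT-PCR and capillary separation, and gain- or loss-of-signal is fitted relative to DMSO.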

Experiment [5] can be described thus: ATG_BRE_CIS: Attagene CIS-FACTORIAL HepG2 Assay for human Bone Morphogenetic Protein (BMP) Response Element (BRE) (AID 2282933). As to conditions: HepG2 BMP response element reporter, Attagene transcription factor profiling; actives raise or lower the signal. In a few lines: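 Endogenous transcription factor activity at a BMP response element was monitored in transfected HepG2 cells 24 h after dosing. Fluorescent RT-PCR products were resolved by capillary electrophoresis, and activity was fitted in both directions versus DMSO.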

Experiment [6] concerns the target Retinoic acid receptor alpha (Homo sapiens) (UniProt P10276). The experiment can be described thus: ATG_DR5_RAR_CIS: Attagene CIS-FACTORIAL HepG2 Assay for human Retinoic Acid Receptor Alpha (RARE), DR5 submotif (AID 2282934).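 As to AC50: reporter responds to endogenous RAR alpha beta and gamma in HepG2 not RARA alone.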 As to conditions: HepG2 Attagene cis-factorial RARE DR5 reporter, mRNA; actives raise or lower the signal. In a few lines:
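Reporter transcripts from a DR5-regulated unit, measured via RT-PCR plus capillary electrophoresis, reflect endogenous RAR activity in transiently transfected human HepG2 liver cells. Exposure lasted 24 h; gain or loss of signal scored against DMSO.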

For experiment [7], the target named is Transcription factor E2F1 (Homo sapiens) (UniProt Q01094). As to the kind of experiment: ATG_E2F_CIS: Attagene CIS-FACTORIAL HepG2 Assay for human E2F Transcription Factor 1 (AID 2282935). As to conditions: HepG2 Attagene cis-reporter, E2F reporter RNA transcripts; actives raise or lower the signal. The essentials: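 Fluorescent RT-PCR products, digested with HpaI for 2 h at 37 C, are separated by capillary electrophoresis. Source RNA comes from transfected HepG2 cultures treated for 24 h.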

Experiment [8] is described as follows: ATG_E_Box_CIS: Attagene CIS-FACTORIAL HepG2 Assay for human Enhancer Box (E-box) (AID 2282936). To be noted: HepG2 E-box cis-reporter transcription, actives raise or lower the signal. In a few lines: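 Fluorescent reporter fragments separated by capillary electrophoresis gave the signal; mRNA came from HepG2 cells transfected with cis-element reporters and treated 24 h. Curves fitted bidirectionally relative to DMSO controls.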

Experiment [9] in a line: ATG_M_61_CIS: Attagene CIS-FACTORIAL HepG2 Assay for M61 Transcription Factor (Internal Marker) (AID 2282937). To be noted: HepG2 Attagene CIS-FACTORIAL M61 internal marker reporter; actives raise or lower the signal. In a few lines: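 Using transiently transfected HepG2 liver cells, reporter transcript levels were assessed 24 h post-dosing by RT-PCR and capillary electrophoresis. Changes in either direction were fitted relative to DMSO controls.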

Experiment [10] in a line: ATG_EGR_CIS: Attagene CIS-FACTORIAL HepG2 Assay for human Early Growth Response 1 (EGR1) (AID 2282938). As to conditions: HepG2 Attagene CIS-FACTORIAL EGR reporter mRNA; actives raise or lower the signal. In a few lines:
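Fluorescent capillary-electrophoresis signal of reporter cDNA fragments serves as read-out. HepG2 cells bear transiently transfected cis-promoter reporter units and are exposed 24 h; gain- or loss-of-signal is fitted against DMSO.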

Experiment [11] in a line: ATG_Ets_CIS: Attagene CIS-FACTORIAL HepG2 Assay for human Erythroblast Transformation Specific (ETS) (AID 2282941). As to conditions: HepG2 ETS cis-reporter transcription; AC50: actives raise or lower the signal unless noted; outcome: actives raise or lower the signal unless noted. In a few lines:
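RT-PCR/capillary electrophoresis fluorescence read-out of reporter mRNA; HepG2 transient multi-reporter transfection; 24 h compound exposure; gain or loss of signal fitted bidirectionally relative to DMSO.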

Experiment [12] deals with Hepatocyte nuclear factor 3-beta (Homo sapiens) (UniProt Q9Y261). As to the kind of experiment: ATG_FoxA2_CIS: Attagene CIS-FACTORIAL HepG2 Assay for human Forkhead box A2 (FOXA2) (AID 2282942). As to conditions: HepG2 cis-reporter transcription factor activity, 24 h; actives raise or lower the signal. The essentials: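 Fluorescence signal of reporter cDNA fragments, separated by capillary electrophoresis, reflects endogenous transcription factor activity in transfected HepG2 after 24 h. Both increases and decreases fitted against DMSO.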

Experiment [13] in a line: ATG_FoxO_CIS: Attagene CIS-FACTORIAL HepG2 Assay for human Forkhead box O (FoxO) (AID 2282943). As to conditions: HepG2 Attagene cis-reporter, FoxO element, mRNA; actives raise or lower the signal. In a few lines:
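Endogenous transcription factor activity read from multiplexed cis-promoter reporter transcripts in transiently transfected HepG2, 24 h after dosing. Reporter RNA measured via RT-PCR plus capillary electrophoresis of FAM-labeled products; gain or loss relative to DMSO.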

Experiment [14] is described as follows: ATG_GATA_CIS: Attagene CIS-FACTORIAL HepG2 Assay for human GATA Binding Protein (AID 2282944). As to conditions: HepG2 GATA cis-element reporter, Attagene multiplex mRNA; actives raise or lower the signal. In a few lines:
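Endogenous transcription factor activity was captured through cis-promoter-driven reporters in transfected HepG2 cells. After 24 h exposure, reporter transcripts were quantified by RT-PCR with fluorescent capillary electrophoresis, and responses fitted both directions against DMSO.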

A short description of experiment [15]: ATG_GLI_CIS: Attagene CIS-FACTORIAL HepG2 Assay for human Zinc Finger Protein GLI1 (AID 2282945). As to conditions: HepG2, Attagene cis-factorial reporter mRNA, GLI element; actives raise or lower the signal. In a few lines: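 Bidirectional curve fits relative to DMSO, using reporter mRNA levels from RT-PCR plus capillary electrophoresis. Cells were HepG2 transiently carrying cis-regulated reporter constructs, harvested 24 h after dosing.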

In experiment [16] the target is Bile acid receptor (Homo sapiens) (UniProt Q96RI1). The experiment can be described thus: ATG_IR1_CIS: Attagene CIS-FACTORIAL HepG2 Assay for human Nuclear Receptor Subfamily 1 Group H Member 4 (NR1H4), IR1 submotif (AID 2282946). To be noted: IR1 reporter transcription, actives raise or lower the signal. In a few lines:
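HepG2 cells transiently transfected with multiplexed cis-element reporter units read endogenous transcription factor activity. After 24 h compound exposure, reporter mRNA was quantified by RT-PCR, fluorescent labelling, HpaI digestion and capillary electrophoresis; bidirectional fitting versus DMSO baseline.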

Experiment [17] can be described thus: ATG_GRE_CIS: Attagene CIS-FACTORIAL HepG2 Assay for human Glucocorticoid Response Elements (GRE) (AID 2282947). To be noted: HepG2 GRE cis-reporter, Attagene multiplex mRNA; AC50: actives raise or lower the signal unless noted; outcome: actives raise or lower the signal unless noted. In a few lines:
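Multiplexed cis-reporter mRNA induction, HepG2, 24 h post-dose. RT-PCR, FAM-labelled, HpaI-digested amplicons by CE. Bidirectional fit vs DMSO.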

The nature of experiment [18]: ATG_ISRE_CIS: Attagene CIS-FACTORIAL HepG2 Assay for human Interferon Regulatory Factor 1 (IRF1) binding to an Interferon-Stimulated Response Element (ISRE) (AID 2282948). As to conditions: HepG2 ISRE cis-reporter (Attagene), mRNA transcription readout; actives raise or lower the signal. The essentials:
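Read-out: fluorescent RT-PCR products resolved by capillary electrophoresis, reporting endogenous transcription factor activity via ISRE-driven reporter mRNA in transfected HepG2 cells dosed for 24 h; gain or loss fitted relative to DMSO.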

Experiment [19] is described as follows: ATG_M_19_CIS: Attagene CIS-FACTORIAL HepG2 Assay for M19 Transcription Factor (Internal Marker) (AID 2282939). As to conditions: HepG2 Attagene CIS-FACTORIAL M19 internal marker reporter; actives raise or lower the signal. In a few lines: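 Background-control endpoint from a multiplexed HepG2 reporter panel. Cells carrying cis-regulated reporter constructs are treated 24 h, then reporter transcripts are amplified, fluorescently labelled and sized by capillary electrophoresis. DMSO defines baseline.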

“And” between values parts separate entries of the source, which are not always exact repeats. Equal entries are not always repeated. Some structures have more than one record in an assay (separate samples or runs), and their calls can disagree. The source made the active and inactive calls. The calls were made as follows: active = hit-call score of the fitted dose curve at least 0.9, where 1 is the maximum; inactive = score below 0.9.

Sequence of Transcription factor E2F1 (Homo sapiens) (Q01094 whole entry, looked up): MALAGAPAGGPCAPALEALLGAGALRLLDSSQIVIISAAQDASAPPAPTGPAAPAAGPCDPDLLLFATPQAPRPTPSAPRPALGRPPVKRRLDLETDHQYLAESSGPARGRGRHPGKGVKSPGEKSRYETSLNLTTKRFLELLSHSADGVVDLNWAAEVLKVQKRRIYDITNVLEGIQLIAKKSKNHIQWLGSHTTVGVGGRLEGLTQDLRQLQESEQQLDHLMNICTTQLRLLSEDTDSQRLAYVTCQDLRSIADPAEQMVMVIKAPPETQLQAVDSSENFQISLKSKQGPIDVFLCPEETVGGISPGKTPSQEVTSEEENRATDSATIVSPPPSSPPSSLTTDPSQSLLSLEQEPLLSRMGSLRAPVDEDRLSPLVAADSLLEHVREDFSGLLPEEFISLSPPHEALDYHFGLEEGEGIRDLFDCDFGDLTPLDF
Sequence of Aryl hydrocarbon receptor (Homo sapiens) (P35869 whole entry, looked up): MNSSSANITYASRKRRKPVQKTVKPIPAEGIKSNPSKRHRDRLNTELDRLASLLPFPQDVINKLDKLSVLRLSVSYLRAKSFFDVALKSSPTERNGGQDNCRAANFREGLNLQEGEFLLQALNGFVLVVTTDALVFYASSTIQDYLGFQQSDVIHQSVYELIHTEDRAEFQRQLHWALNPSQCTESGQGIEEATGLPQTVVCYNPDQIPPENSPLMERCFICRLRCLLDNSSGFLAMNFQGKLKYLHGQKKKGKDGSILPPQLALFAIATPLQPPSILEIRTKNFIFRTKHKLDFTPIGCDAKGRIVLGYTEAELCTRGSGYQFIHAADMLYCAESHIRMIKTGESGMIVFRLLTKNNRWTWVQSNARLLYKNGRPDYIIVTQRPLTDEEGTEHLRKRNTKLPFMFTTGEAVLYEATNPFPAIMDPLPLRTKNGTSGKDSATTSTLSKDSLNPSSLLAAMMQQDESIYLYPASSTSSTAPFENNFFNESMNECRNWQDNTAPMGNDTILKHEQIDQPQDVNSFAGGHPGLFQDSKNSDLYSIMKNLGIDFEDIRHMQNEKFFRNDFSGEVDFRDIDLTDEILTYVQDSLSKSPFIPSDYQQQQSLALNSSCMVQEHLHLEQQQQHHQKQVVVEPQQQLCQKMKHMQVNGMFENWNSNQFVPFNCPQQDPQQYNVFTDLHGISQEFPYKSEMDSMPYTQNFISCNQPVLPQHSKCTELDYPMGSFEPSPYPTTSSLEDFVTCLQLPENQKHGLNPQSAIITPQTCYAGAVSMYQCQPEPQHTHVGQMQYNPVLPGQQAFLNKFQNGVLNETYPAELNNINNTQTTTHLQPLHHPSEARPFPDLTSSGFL
Sequence of Bile acid receptor (Homo sapiens) (Q96RI1 whole entry, looked up): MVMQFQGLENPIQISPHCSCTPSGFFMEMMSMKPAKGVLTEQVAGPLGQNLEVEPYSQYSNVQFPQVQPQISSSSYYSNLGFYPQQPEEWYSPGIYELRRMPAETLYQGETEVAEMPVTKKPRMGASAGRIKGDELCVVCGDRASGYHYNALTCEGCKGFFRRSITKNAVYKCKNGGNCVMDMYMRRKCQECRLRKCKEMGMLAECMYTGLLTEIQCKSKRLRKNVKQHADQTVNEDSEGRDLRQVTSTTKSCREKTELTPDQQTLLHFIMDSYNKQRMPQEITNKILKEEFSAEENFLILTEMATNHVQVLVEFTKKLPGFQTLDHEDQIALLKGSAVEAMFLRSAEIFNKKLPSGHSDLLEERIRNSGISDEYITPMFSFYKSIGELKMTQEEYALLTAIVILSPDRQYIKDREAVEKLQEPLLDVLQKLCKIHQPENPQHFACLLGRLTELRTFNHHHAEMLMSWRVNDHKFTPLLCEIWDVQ
Sequence of Retinoic acid receptor alpha (Homo sapiens) (P10276 whole entry, looked up): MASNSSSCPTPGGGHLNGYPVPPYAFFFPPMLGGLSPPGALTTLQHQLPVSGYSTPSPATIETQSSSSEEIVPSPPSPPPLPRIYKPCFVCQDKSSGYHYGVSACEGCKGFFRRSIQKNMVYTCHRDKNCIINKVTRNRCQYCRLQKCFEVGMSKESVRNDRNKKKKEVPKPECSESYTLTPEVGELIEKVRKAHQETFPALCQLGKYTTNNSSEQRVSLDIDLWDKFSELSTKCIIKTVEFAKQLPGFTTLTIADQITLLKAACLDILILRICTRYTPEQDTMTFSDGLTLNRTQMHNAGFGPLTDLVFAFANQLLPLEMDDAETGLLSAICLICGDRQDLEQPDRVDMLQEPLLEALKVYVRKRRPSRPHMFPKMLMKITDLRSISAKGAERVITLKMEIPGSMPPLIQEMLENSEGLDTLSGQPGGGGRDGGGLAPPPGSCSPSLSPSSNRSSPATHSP
Sequence of Hepatocyte nuclear factor 3-beta (Homo sapiens) (Q9Y261 whole entry, looked up, the tested form may be a part): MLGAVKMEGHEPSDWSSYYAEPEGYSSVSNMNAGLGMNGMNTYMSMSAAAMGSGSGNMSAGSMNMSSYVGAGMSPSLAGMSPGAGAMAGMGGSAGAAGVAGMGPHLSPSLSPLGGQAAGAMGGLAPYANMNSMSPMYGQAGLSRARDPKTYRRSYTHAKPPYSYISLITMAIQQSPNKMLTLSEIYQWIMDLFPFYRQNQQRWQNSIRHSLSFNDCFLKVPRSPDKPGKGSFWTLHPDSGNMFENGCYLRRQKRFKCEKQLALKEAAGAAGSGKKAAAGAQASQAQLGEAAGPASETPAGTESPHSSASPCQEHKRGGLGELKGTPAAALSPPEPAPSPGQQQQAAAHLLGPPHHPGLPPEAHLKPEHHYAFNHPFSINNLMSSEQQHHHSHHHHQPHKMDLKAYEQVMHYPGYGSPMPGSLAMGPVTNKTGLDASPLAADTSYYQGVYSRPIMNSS

Consider `CCCCCCCCCCCC[N+](C)(C)Cc1ccccc1`, for which the AC50 (in general, the midpoint of the concentration-response curve, whichever way the signal moves) was 11.1 µM (active) in experiment [1]; 15.7 µM (active) in [4]; 12.4 µM (active) in experiment [8]; 17.3 µM (active) in experiment [10]; 11.1 µM (active) in experiment [11]; 16.7 µM (active) in experiment [15]. Also, the molecule was classed as inactive in experiment [1], in experiment [2], in [3], in [4], in experiment [5] and in experiment [6]. Further, the molecule was classed as inactive in experiment [7], in experiment [8], in [9], in experiment [10], in [11] and in experiment [12]. For the same molecule, the molecule was called inactive in [13], in experiment [14], in experiment [15], in experiment [16], in experiment [17] and in experiment [18].

For `CC(O)COc1ccccc1` (stereo unspecified), the molecule was called inactive in [1], in experiment [2], in experiment [3], in [4], in [5] and in [6]. Moreover, the call in experiment [7], in [8], in [9], in experiment [10], in [19] and in experiment [11] was inactive. Moreover, the result in [12], in [13], in experiment [14], in experiment [15], in [16] and in experiment [17] was inactive. Besides, in experiment [18], the molecule was classed as inactive. In addition, the concentration at half-maximal activity (AC50) in [2] is 6.06 µM (active).

In the case of `O=C(NO)c1ccccc1`, the half-maximal activity concentration (AC50) in experiment [1] was 26.6 µM (active) [middle of 4 runs]; in experiment [2], 19 µM (active) and 22.3 µM (active); in experiment [3] it was 26.5 µM (active) [middle of 4 runs]; in [4], 63.6 µM (active) and 59.8 µM (active); in experiment [5], 21 µM (active) [middle of 4 runs]; in experiment [6] it was 13.7 µM (active) [middle of 4 runs]. Moreover, the AC50 in experiment [8] was 27.9 µM (active) [middle of 4 runs]; in experiment [16], 10.8 µM (active) and 19.5 µM (active); in [18] it was 44.4 µM (active) [middle of 4 runs]. Also, the molecule was called inactive in [2], in experiment [4], in experiment [7], in experiment [9], in experiment [10] and in [19]. For the same molecule, the outcome in experiment [11], in [12], in [13], in [14], in experiment [15] and in experiment [16] was inactive. Also, in experiment [17], the molecule was classed as inactive.

The values above are taken from PubChem BioAssay (EPA / NIEHS).
